Assay results as given in PubChem BioAssay (NCATS).
Inconclusive results are not listed. A call without a number means that no potency is given here. Calls of active or inactive are those of the source. Calls follow the shape of the dose curve; as a rule, active = well fitted cell-killing curve with a large enough effect; inconclusive = small, poorly fitted or top-dose-only effect, or effect the other way; inactive = flat fitted curve, though single readings scatter.

assay: qHTS of pediatric cancer cell lines to identify multiple opportunities for drug repurposing: Confirmatory screen for control Hh wild type fibroblast cells (AID 1347121); conditions: viability qHTS; series mostly up to 45.9 µM; also: nearly all actives have a fitted effect of over 70% in size
From the text: Drug repurposing or repositioning has been offered as a strategy for drug development in oncology programs. This approach has special potential for childhood cancers and other rare or orphan diseases, where the expected return on new drug development has been a disincentive to pharmaceuticals.
In this project we exploit the poly-pharmacology of drugs to discover new indications via phenotypic screening of a panel of 19 well-characterized cell lines derived from solid tumors seen in children and adolescents. The goal is to identify approved drugs with previously unrecognized anticancer properties that has the potential to reveal new mechanisms and biological processes involved in carcinogenesis or drug resistance. We employed a titration-based paradigm (quantitative high-throughput screening or qHTS), where all compounds were tested at multiple concentrations for their effect on cell viability. Concentration-response curves (CRCs) were derived directly from the primary screen, and both potency and efficacy values were used to identify compounds with robust bioactivity profiles. We screened the NIH Chemical Genomics Center (NCGC) Pharmaceutical Collection (NPC) and Mechanism Interrogation Plate (MIPE) small molecule collections of approved and investigational compounds against these cell lines; and measured metabolically active cells after 48 hours of compound treatment as a proxy for cell viability.
Assay Submitter: Nathalia J. Martinez, National Center for Advancing Translational Sciences, National Institutes of Health, Rockville, MD, USA; email: natalia.martinez@nih.gov
[1] Shen, M et al. Quantitative high-throughput phenotypic screening of pediatric cancer cell lines identifies multiple opportunities for drug repurposing. Oncotarget 2017 Dec 19;9(4):4758-4772. PMID 29435139.
The cells were obtained from University of North Carolina (UNC), Pediatric Preclinical Testing Program (PPT), and Coriell Institute (CI).
qHTS cell viability assay:
Cells were assayed in growth media at a density of 500-1,000 cells/well. Five microliters of cells were dispensed into 1,536-well, white, solid-bottom, TC-treated plates (Greiner Bio One) using a multidrop dispenser and incubated at 37 degrees C, 5% CO2, under a humidified atmosphere for 5 hours. Twenty-three nanoliters of compounds and controls (neutral control DMSO or positive control bortezomib at final concentration of 2.3 µM) were subsequently transferred by Kalypsys pintool. For primary screens, the MIPE collection was tested at 11-point dilutions (final concentrations range from 0.78 nM to 46 µM) and the NPC collection at 8-point dilutions (final concentrations range from 0.59 nM to 46 µM). Compounds tested in follow-up screens were assayed at 11-point dilutions. Cells were incubated for 48 hours, followed by addition of 3 µL of CellTiter-Glo (Promega). After a 15 min incubation at room temperature, samples were analyzed for luminescence intensity using a ViewLux High-throughput CCD imager equipped with clear filters.
Potency is read from the fitted curve at half-maximal effect.

| Compound | Potency |
| --- | --- |
| COc1ccc2c(C(=O)c3ccc(Cl)cc3)c(C)n(CC(=O)O)c2c1 | inactive |
| C[C@@H]1C[C@@H]([C@H](O)CC2CC(=O)NC(=O)C2)C(=O)[C@@H](C)C1 | inactive |
| COC(=O)C1=CCCN(C)C1 | inactive |
| COc1ccc(C(=O)N2CCCC2=O)cc1 | inactive |
| CCCCCCCCC(=O)NCc1ccc(O)c(OC)c1 | inactive |
| Cc1ccc([N+](=O)[O-])[c]2c1[O][Hg]2 | 16.5 µM (active) |
| O=C(O)Cc1ccccc1 | inactive |
| CC1Sc2c(C(=O)O)c(=O)c3cc(F)c(N4CCNCC4)cc3n21 (stereo not drawn) | inactive |
| CC[n+]1c(-c2ccccc2)c2cc(N)ccc2c2ccc(N)cc21 | 9.27 µM (active) |
| CN1[C@@H]2CC[C@H]1CC(OC(=O)c1cc(Cl)cc(Cl)c1)C2 (stereo partly drawn) | inactive |
| CN(C)C(=S)SSC(=S)N(C)C | inactive |
| CCc1ccc(C2CCNCC2)cc1 | inactive |
| ClC1=C(Cl)C2(Cl)C(CBr)CC1(Cl)C2(Cl)Cl (stereo not drawn) | inactive |
